In the library only some 11% were active in any assay of this set; here they are far more common.
JMJD2A Tudor = blocks the human JMJD2A Tudor domain | AlphaScreen JMJD2A-Tudor / H3K4me3 peptide binding | AID 504339 | Potency, µM (series often up to 114 µM), inactives show top-dose activity change, negative = inhibition, actives largely listed as inhibitors | actives 4.4% (n = 390,000); further: on the % scale 0 is the no-effect control and ±100 the full control effect; nearly all actives have a fitted effect of over 50% in size
G9a inh = blocks human histone lysine methyltransferase G9a; Q96KQ7; actives 8.8% (n = 350,000); G9a H3K9 monomethylation, AlphaScreen, 2 h; Potency, µM (highest dose often 102 µM), without a hit: top-dose activity, negative = inhibition, actives largely listed as inhibitors; further: on the % scale 0 is the no-effect control and ±100 the full control effect; nearly all actives have a fitted effect of over 75% in size
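Signal arises when biotinylated H3K9 peptide, once monomethylated, bridges streptavidin donor and antibody-captured acceptor beads. Enzyme at 20 nM was preincubated 15 min with test compounds; peptide 500 nM and SAM 20 uM then reacted for 2 h.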
L3MBTL1 block = inhibitors of human L3MBTL1. Q9Y468. AlphaScreen L3MBTL1–H3K9me1 peptide binding. Potency, µM (highest dose often 57.1 µM), for the others: at the top dose activity, negative = inhibition, most hits filed as inhibitors. actives 0.66% (n = 230,000). AID 485360; further: on the % scale 0 is the no-effect control and ±100 the full control effect; nearly all actives have a fitted effect of over 60% in size
Target sequence (Q9Y468 whole entry, looked up): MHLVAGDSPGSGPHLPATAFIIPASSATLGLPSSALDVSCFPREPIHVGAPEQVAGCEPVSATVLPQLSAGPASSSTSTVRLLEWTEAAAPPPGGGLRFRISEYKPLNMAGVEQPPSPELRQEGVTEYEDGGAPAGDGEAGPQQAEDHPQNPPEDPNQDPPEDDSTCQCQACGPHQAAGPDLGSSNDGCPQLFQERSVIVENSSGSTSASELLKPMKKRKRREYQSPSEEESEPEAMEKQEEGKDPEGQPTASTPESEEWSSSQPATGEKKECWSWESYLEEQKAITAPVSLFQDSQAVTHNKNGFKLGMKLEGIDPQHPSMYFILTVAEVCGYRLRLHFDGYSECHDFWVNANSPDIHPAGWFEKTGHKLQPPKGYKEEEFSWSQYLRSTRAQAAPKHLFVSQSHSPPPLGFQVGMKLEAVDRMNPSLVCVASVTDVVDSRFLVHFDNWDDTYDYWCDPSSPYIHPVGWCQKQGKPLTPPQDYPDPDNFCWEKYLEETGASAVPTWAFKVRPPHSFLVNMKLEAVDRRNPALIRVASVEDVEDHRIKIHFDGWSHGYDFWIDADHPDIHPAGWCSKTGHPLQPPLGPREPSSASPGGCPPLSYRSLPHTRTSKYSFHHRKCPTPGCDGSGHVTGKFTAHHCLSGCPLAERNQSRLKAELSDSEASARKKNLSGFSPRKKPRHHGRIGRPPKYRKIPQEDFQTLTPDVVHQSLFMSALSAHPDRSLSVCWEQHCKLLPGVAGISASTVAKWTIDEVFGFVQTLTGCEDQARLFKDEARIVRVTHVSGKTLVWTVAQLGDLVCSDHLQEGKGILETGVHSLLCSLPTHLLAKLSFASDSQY
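AlphaScreen assay: L3MBTL1 (50 nM final) was preincubated 30 min at room temperature with biotinylated H3(1-15)K9me1 peptide (75 nM final), then 30 min with library compounds; streptavidin donor and nickel chelate acceptor beads (10 ug/mL final) added, 30 min dark.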
BAZ2B inh = inhibitors of human BAZ2B bromodomain; Q9UIF8; actives 4.4% (n = 360,000); Potency, µM (series often up to 114 µM), inactives show at the highest dose activity change, negative = inhibition, most hits filed as inhibitors; AlphaScreen BAZ2B-H3K14Ac peptide displacement; further: on the % scale 0 is the no-effect control and ±100 the full control effect; nearly all actives have a fitted effect of over 60% in size
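Complex of BAZ2B and biotin-H3K14Ac (50 nM apiece) forms over 30 min at RT, then faces library compounds up to 110 uM for another 30 min; AlphaScreen beads added, 20 min dark incubation, luminescence read.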
HP1b binding inh = blocks HP1-beta chromodomain binding to methylated histone tails. AlphaScreen HP1-beta / biotin-H3K9me3 peptide binding. Potency, µM (series often up to 114 µM), for the others: at the top dose activity change, negative = inhibition, actives largely listed as inhibitors. actives 0.56% (n = 390,000). AID 540317; further: nearly all actives have a fitted effect of over 70% in size
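AlphaScreen: HP1-beta (50 nM) preformed 30 min with biotin-H3(1-18)K9me3 peptide (50 nM) in PBS pH 7.4, 0.01% Tween-20. Compound added for 30 min at RT, then streptavidin donor/nickel chelate acceptor beads (10 ug/mL) for 30 min.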
Numbers without * were called inactive; u = inconclusive; x = no result given; ! = not active in a repeat; [ ] = dose if it differs, or a comment. The call rests on the fitted dose curve; in most records, active means well fitted inhibition curve with a large enough effect; inconclusive means small, poorly fitted or top-dose-only effect; inactive means no such curve, though single readings can be large or run the other way. Potency means the concentration at half of the fitted maximal effect.

SMILES | JMJD2A Tudor | G9a inh | L3MBTL1 block | BAZ2B inh | HP1b binding inh
NC(=O)c1ccsc1NC(=O)c1ccc(N2CCCC2=O)cc1 | -22.5% | 44.7µM* | x | -29.5% | 17.4%
Cc1cccc(C(=O)NC2C(=O)NNC2c2ccc(Cl)cc2)c1 (centres undefined) | -28.5% | 15.8µM* | x | x | 11.0%
Cc1cc(NC(=O)CN2C(=O)NC(C)(c3ccccc3)C2=O)no1 (centres undefined) | -10.4% | 0.7%[59 µM] | x | 2.2% | 28.4%
Cc1ccc(/C=C2\C(=N)N3N=C(CC(=O)N4CCOCC4)SC3=NC2=O)o1 | 56.2µM* | 56.2µM* | x | -27.0% | -15.6%
CN(C)c1ccc(N=Nc2ccccc2C(=O)OCC(=O)NCC2CCCCC2)cc1 | 7.94µM* | 7.94µM* | 11.2µM* | 8.91µM* | u
COc1ccc(C)cc1-n1nnc(-c2nc(-c3ccccc3Cl)no2)c1N | -12.5% | -11.1%[59 µM] | x | -34.4% | 18.7%
Cc1ccc2nc(SCC(=O)N3CCCc4ccccc43)nc(=O)n2c1 | -14.3% | x | x | x | 9.0%
COc1cc(C(=O)Nc2nc(N)n(-c3ccccc3)n2)cc(OC)c1OC | -3.8%[11.4 µM] | -1.6%[12.7 µM] | x | 50.1µM* | -9.5%
CC(C)[C@H](NC(=O)c1ccccc1)C(=O)Nc1cccc(S(=O)(=O)N2CCOCC2)c1 | -16.7% | u | -2.1% | -4.3% | 6.0%
COc1ccc(S(=O)(=O)Nc2cc3c(cc2NCc2ccccc2)n(C)c(=O)n3C)cc1 | 50.1µM* | 15.8µM* | x | 44.7µM* | 1.7%
Cc1ccc(OCC(=O)Nc2ccc3nc(SCC(=O)Nc4ccc(C)cc4C)sc3c2)cc1 | -19.5% | 4.6%[59 µM] | x | -9.8% | 6.5%
O=c1c2ccccc2cnn1Cc1ccc(Cl)c(Cl)c1 | 51.8% | 19.9% | x | 65.9% | 61.2%
O=[N+]([O-])c1cc2oc3c(c2c(C=NCc2ccccc2)c1O)CCCC3 | 70.8µM* | 3.2%[59 µM] | 1.4% | -30.2% | u
O=C(CC(c1cccs1)N1Cc2ccccc2C1=O)Nc1ccccc1F (centres undefined) | -12.1% | -6.2%[59 µM] | x | -5.9% | 4.3%
O=C(NC(=S)NNC(=O)c1cnccn1)c1ccc(Cl)cc1 | 22.4µM* | 50.1µM* | x | 3.16µM* | 14.5%
CCCCN(C)S(=O)(=O)c1cc(-c2cc(C)no2)ccc1C | 64.3% | 30.2%[59 µM] | x | 68.1% | 110.4%
COc1ccc(C2NC(c3ccc4c(c3)OCO4)=CC(c3ccccc3O)N2)cc1OC (centres undefined) | -20.0%[57.1 µM] | x | x | x | 4.8%[57 µM]
Cc1c(Cl)c(-c2n[nH]c(=S)n2CC(C)C)nn1C | 5.01µM* | 35.5µM* | 10.5% | 29.2% | u
COc1cc(C2c3c(oc4ccccc4c3=O)C(=O)N2c2nnc(C(C)C)s2)cc(OC)c1OC (centres undefined) | -13.4% | 4.7%[59 µM] | x | -3.2% | 15.7%
CN(C)c1ccc(N=Nc2ccccc2C(=O)OCC(=O)N(C)C2CCCCC2)cc1 | u | 20µM* | 28.2µM* | 8.91µM* | -24.2%
O=C(NC1CC(=O)N(c2ccc(F)cc2)C1)c1ccco1 (centres undefined) | -2.3% | 2.3%[59 µM] | x | -0.9% | 40.0%
Cn1c(=O)[nH]c(=O)c2c1nc(SCc1ccccc1Cl)n2CC(N)=O | x | x | 0.4% | 13.0% | x
Fc1ccc(-n2c(-c3cc(C4CC4)[nH]n3)n[nH]c2=S)cc1Cl | 79.4µM* | 1.58µM* | x | u | 10.5%
Cc1cc(C(=O)NCC(=O)O)c(C)o1 | -17.3% | -11.3% | x | 50.1µM* | 8.9%
CCCCCc1cc(=O)oc2c(C(CCN3CCCCC3)c3cc(OC)c(OC)c(OC)c3)c(OC)cc(OC)c12 (centres undefined) | u | -12.6%[59 µM] | x | -22.0% | 3.9%
SMILES | JMJD2A Tudor | G9a inh | L3MBTL1 block | BAZ2B inh | HP1b binding inh
O=C(N/N=C/c1ccc(N2CCCC2)c([N+](=O)[O-])c1)c1cccnc1 | -21.8% | u | -4.0%[11.4 µM] | u | -5.1%
Cc1ccc2oc(C(=O)Nc3ccc(S(=O)(=O)Nc4nccc(C)n4)cc3)cc(=O)c2c1 | -16.0% | -29.9%[59 µM] | x | -2.8% | 26.6%
N#Cc1ccc(NS(=O)(=O)c2ccc3c(c2)CCC(=O)N3)cc1 | 79.4µM* | x | x | x | x
COc1cccc(-c2nc(N3CCCCC3C)c3ccccc3n2)c1O (centres undefined) | 39.8µM* | 44.7µM* | -7.3% | u | -35.8%
CN(C)c1ccc(C=C2C=Cc3ccccc32)cc1 | 14.1µM* | x | x | x | u
O=C(Oc1c(CN2CCOCC2)cc(Cl)c2cccnc12)c1cccs1 | u | 26.2% | -85.1% | x | 24.6%
COC(=O)Cn1c2ccccc2c2nc(=O)cc(C)n21 | -14.6% | -3.0% | x | 9.2% | 41.1%
CCn1c(C(=O)OC)cc2c1ccn2-c1ccc(F)cc1 | 3.16µM* | u | -1.4% | 12.6µM* | u
c1ccc2[nH]c(CSc3nc4ccccc4s3)nc2c1 | -7.6% | -32.0% | -2.5% | -17.1% | 46.0%
CCn1cnc2c(Nc3cc(F)cc(F)c3)nc(C(=O)COc3c(F)c(F)cc(F)c3F)nc21 | -16.4% | x | x | x | x
CCOC(=O)c1cc(S(=O)(=O)Nc2cc(OC)ccc2OC)[nH]n1 | u | 11.2µM* | x | -35.8% | -4.0%[57 µM]
CC(=O)n1c(Cl)c(NC(=O)CCl)c2ccccc21 | -3.1% | u | x | 44.7µM* | 25.8%
CC(=O)C[C@H](c1ccc([N+](=O)[O-])cc1)c1c(O)c2ccccc2oc1=O | x | 18.0%[21.5 µM] | x | x | x
COc1ccc(C(=O)NCC(c2ccc3c(c2)OCO3)N2CCN(C)CC2)cc1OC (centres undefined) | -0.3% | 12.0%[59 µM] | x | 39.1% | 55.1%[57 µM]
CC1CCN(S(=O)(=O)c2ccc3[nH]ccc3c2)CC1 | -6.7% | 16.2%[59 µM] | x | 2.0% | 37.5%
Cc1cn2c(=O)c(S(=O)(=O)NCCc3ccccc3)c(C)nc2s1 | 1.8% | -4.9%[59 µM] | x | -10.8% | 33.8%
Nc1ccn([C@@H]2O[C@H](CO)[C@@H](O)C2O)c(=O)n1 (some centres undefined) | 0.7% | 11.2µM*! | x | 3.3% | 20.1%
O=C1S/C(=C\c2ccc(O)c([N+](=O)[O-])c2)C(=O)N1c1ccccc1Cl | 50.1µM* | x | -21.6% | 35.5µM* | u
Cc1cc(C(=O)Nc2ccc(Nc3ccccc3)cc2)ccc1[N+](=O)[O-] | 10µM* | 8.3%[0.501 µM] | -2.7%[2.29 µM] | -25.4% | 22.4µM*
O=C(CSc1nnc(NC(=O)c2c(F)cccc2F)s1)NCc1ccco1 | -15.5% | 44.7µM* | -8.2% | 8.6% | 18.9%

Compound activity: PubChem, National Center for Advancing Translational Sciences (NCATS)
